Compound activity as filed in PubChem.
An excerpt weighted towards active compounds, which were near 12% of everything screened.
JMJD2A Tudor = JMJD2A Tudor domain (human) inhibition; AID 504339; Potency, µM (top dose mostly 114 µM), for the others: at the top dose activity change, negative = inhibition, usual class: inhibitors; 390,000 compounds, 4.4% hits; AlphaScreen JMJD2A-Tudor / H3K4me3 peptide binding; further: on the % scale 0 is the no-effect control and ±100 the full control effect; nearly all actives have a fitted effect of over 50% in size
HP1b binding inh = inhibitors of HP1-beta chromodomain binding to methylated histone tails; 390,000 compounds, 0.56% hits; AlphaScreen HP1-beta / biotin-H3K9me3 peptide binding; Potency, µM (top dose mostly 114 µM), inactives show at the top dose activity change, negative = inhibition, actives largely listed as inhibitors; P83916; AID 540317; further: nearly all actives have a fitted effect of over 70% in size
Target sequence (P83916 whole entry, looked up): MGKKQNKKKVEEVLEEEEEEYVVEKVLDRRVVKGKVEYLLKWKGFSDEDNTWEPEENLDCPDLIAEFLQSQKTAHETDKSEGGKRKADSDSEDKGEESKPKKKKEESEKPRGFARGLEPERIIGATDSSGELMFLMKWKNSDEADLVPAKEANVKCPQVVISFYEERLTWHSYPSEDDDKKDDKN
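AlphaScreen: HP1-beta (50 nM) preformed 30 min with biotin-H3(1-18)K9me3 peptide (50 nM) in PBS pH 7.4, 0.01% Tween-20. Compound added for 30 min at RT, then streptavidin donor/nickel chelate acceptor beads (10 ug/mL) for 30 min.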
Sfp PPTase inh = inhibitors of Bacillus subtilis Sfp phosphopantetheinyl transferase; AID 1490; Biochemical Sfp PPTase activity, qHTS; 310,000 compounds, 3.5% hits; Potency, µM, for inactives: largest response in the series, negative = inhibition, hits mostly inhibitors; Q9F4F7;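 further: the enzyme is Sfp with the accession as filed and its product quenches rhodamine fluorescence; 0% = enzyme reaction without inhibitor and -100% = no enzyme wells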
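Buffer: 50 mM Hepes-Na pH 7.6, 10 mM MgCl2, 0.01% Nonidet P-40, 0.01% BSA. Enzyme 15 nM, pre-exposed to compound 15 min; substrates then added and fluorescence change tracked over 30 min.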
G9a block = blocks human histone lysine methyltransferase G9a; Potency, µM (doses to about 102 µM), without a hit: at the highest dose activity, negative = inhibition, most hits filed as inhibitors; 350,000 compounds, 8.8% hits; G9a H3K9 monomethylation, AlphaScreen, 2 h; Q96KQ7; AID 504332; further: on the % scale 0 is the no-effect control and ±100 the full control effect; nearly all actives have a fitted effect of over 75% in size
Target sequence (Q96KQ7 913-1193 limits assumed): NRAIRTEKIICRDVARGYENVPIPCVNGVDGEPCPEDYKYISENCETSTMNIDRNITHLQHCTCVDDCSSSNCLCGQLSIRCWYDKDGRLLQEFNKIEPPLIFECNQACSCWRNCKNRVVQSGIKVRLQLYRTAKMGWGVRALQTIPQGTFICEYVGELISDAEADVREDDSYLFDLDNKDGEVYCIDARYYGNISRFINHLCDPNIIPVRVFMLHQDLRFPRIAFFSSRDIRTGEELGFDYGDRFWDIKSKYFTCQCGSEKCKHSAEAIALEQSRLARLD
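Compounds were preincubated with 20 nM G9a for 15 min, after which biotinylated H3K9 peptide (500 nM) and SAM (20 uM) started a 2 h room-temperature reaction. Monomethylated product was quantified by antibody-based AlphaScreen chemiluminescence.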
BAZ2B block = BAZ2B (human) inhibition | Q9UIF8 | AlphaScreen BAZ2B-H3K14Ac peptide displacement | Potency, µM (series often up to 114 µM), for the others: at the highest dose activity change, negative = inhibition, actives largely listed as inhibitors | 360,000 compounds, 4.4% hits; further: on the % scale 0 is the no-effect control and ±100 the full control effect; nearly all actives have a fitted effect of over 60% in size
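Complex of BAZ2B and biotin-H3K14Ac (50 nM apiece) forms over 30 min at RT, then faces library compounds up to 110 uM for another 30 min; AlphaScreen beads added, 20 min dark incubation, luminescence read.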
* marks the source's active call; other numbers are inactive results; ? = inconclusive; · = not tested or not shown; [ ] = another dose, or the depositor's remark. The call rests on the fitted dose curve; in most records, active means well fitted curve in the direction sought with a large enough effect; inconclusive means small, poorly fitted or top-dose-only effect, or another doubt; inactive means no such curve, though single readings can be large; an effect the other way counts as inactive or inconclusive. Potency means the concentration at half of the fitted maximal effect.

SMILES | JMJD2A Tudor | HP1b binding inh | Sfp PPTase inh | G9a block | BAZ2B block
Cc1ccc(C(C)C)c(OCCN)c1 | -10% | 9% | -2% | ? | 5%
CCCN(C(=O)COC(=O)c1cc(CC)c(C)s1)c1c(N)n(Cc2ccccc2)c(=O)[nH]c1=O | -32% | -3% | · | 50µM* | ?
CN(CCc1cn[nH]c1)Cc1nc(Cc2ccccc2F)no1 | 3% | 38% | 1% | · | -4%
CN(C(=O)c1ccncc1)c1nnc(-c2ccccn2)s1 | -28% | 16% | 8% | -4%[12.7 µM] | 56µM*
CC(C)(C)NC(=O)CSc1nnc(-c2ccncc2)o1 | -14% | 25% | 23% | 12%[59 µM] | 3%
Nc1ccc(-c2ccc(N)c(C(=O)O)c2)cc1C(=O)O | -25% | 11% | -7% | ? | -11%
CN(CC(=O)Nc1ncn[nH]1)S(=O)(=O)c1ccc(Cl)cc1 | ? | 30% | 11% | 89µM* | 50µM*
Cc1ccccc1CN1C(=O)c2ccccc2Sc2ccc(C(=O)NC3CCCC3)cc21 | -25% | 15% | · | -28%[59 µM] | 0%
O=C(O)[C@H](CSCc1ccccc1)NS(=O)(=O)c1ccc(F)cc1 | ? | 5% | -15% | 10µM* | -5%
Cc1c(Br)c(=O)oc2c(Br)c(O)c(O)cc12 | 45µM* | -11% | ? | 28µM* | ?
COc1ccc(C(=O)NNC(=S)NC(=O)c2cccnc2)cc1 | -6% | 18% | -13% | 13µM* | 9%
COC(=O)c1cn(NC(=O)Cc2ccc(OC)c(OC)c2)c(=O)c2ccccc12 | -6% | 24% | 25% | 11% | -3%
O=C(CCC(=O)OCc1ccc(Br)cc1)Nc1ccccc1 | 50µM* | 16% | 1% | 12%[59 µM] | 8%
COc1cc2c(cc1OC)CN(C(=O)c1ccc(OC)c(S(=O)(=O)N3CCCC3)c1)CC2 | -10% | 16% | · | ? | 7%
CCOc1ccc(C(=O)NC(=S)NCc2cccnc2)cc1 | -4% | 28% | 9% | 1µM* | -8%
O=C(NC1CC2CCCC(C1)N2C(=O)NC1CCCCC1)c1ccccc1 (stereo not drawn) | -11% | 29% | 10% | 4%[59 µM] | 10%
S=C(NCc1ccco1)N1CCN(Cc2ccco2)CC1 | 4.5µM* | ? | -30% | 7.1µM* | ?
COC(=O)C(=O)/C=C(\O)c1ccc(C)cc1 | 79µM* | 11% | ? | 2µM* | ?
COC(=O)c1cc2c(-c3ccccc3)c(C)c3ccccn3c-2c1C(=O)OC | 45µM* | ? | -13% | 14µM* | 14µM*
Cn1cnc(S(=O)(=O)N2CCC(C(=O)Nc3ccc(OC(F)(F)F)cc3)CC2)c1 | -9% | 28% | · | -9%[12.7 µM] | 1%
CC(C)(C)c1cc(NC(=O)c2cccc([N+](=O)[O-])c2)no1 | -12% | 33% | 26% | -6% | 2%
CCC(=O)Nc1nc(C)c(-c2csc(Nc3ccc(S(=O)(=O)Nc4cc(C)on4)cc3)n2)s1 | · | · | -17% | 50µM* | -5%
COC(=O)c1cc(O)c(O)c(O)c1 | 20µM* | ? | ? | 40µM* | 79µM*
CC1CCc2noc(NC(=O)c3ccccc3[N+](=O)[O-])c2C1 (stereo not drawn) | ? | -14% | · | 16µM* | ?
COCCN(C(=O)CSc1nnc(C)n1Cc1ccccc1)c1c(N)n(Cc2ccccc2)c(=O)[nH]c1=O | ? | -12% | 6% | ? | ·
SMILES | JMJD2A Tudor | HP1b binding inh | Sfp PPTase inh | G9a block | BAZ2B block
Fc1ccc(/C=N/n2c(C3CCCCC3)n[nH]c2=S)cc1 | 56µM* | ? | ? | 7.1µM* | -38%
COCCCn1c(=S)[nH]c2c(sc3ccccc32)c1=O | -35% | -7% | 79µM* | ? | -11%
O=[N+]([O-])c1cc([N+](=O)[O-])c(Oc2cc(Cl)cc(Cl)c2)cc1NN1CCCCC1 | ? | -9% | · | ? | ?
O=C(NCc1ccccc1)c1ccc(Br)o1 | -18% | 19% | -5% | -18% | 3%
Cn1c(C(=O)Nc2ccc3c(c2)OCCO3)cc2sccc21 | ? | -19% | -20% | 50µM* | ?
O=C(CNC(=O)c1ccccc1Br)N/N=C/c1cc(Br)ccc1O | -6% | 31% | 18% | 1% | 0%
O=c1[nH]c2ccc(S(=O)(=O)N3CCCCC3)cc2o1 | ? | 17% | -2% | ? | -2%
O=C(O)CCNc1ccc2c(c1)OCCO2 | 45µM* | 1% | 50µM* | ? | -9%
CN(C)c1ccc(NC(=O)CC(NCc2cccnc2)C(=O)O)cc1 (stereo not drawn) | -1% | 21% | · | ? | 1%
CN(C)CCNc1oc(COc2ccc(-c3ccccc3)cc2)nc1C#N | ? | -16% | -27% | 45µM* | ?
OC(CN1CCNCC1)Cn1ccc2ccccc21 (stereo not drawn) | · | · | 3% | 4% | ?
Cc1cc(C)nc(SCC(=O)Nc2ccccc2[N+](=O)[O-])n1 | -4% | -3% | 18% | 8% | -25%
COc1cc(NS(=O)(=O)c2ccc(NC(=O)/C(=C\c3ccccc3OC)NC(=O)c3ccccc3)cc2)nc(OC)n1 | -30% | 27% | 10% | 20µM* | -3%
O=S(=O)(c1ccc2oc(=S)[nH]c2c1)N1CCOCC1 | 79µM* | -41% | · | 1.3µM* | -38%
Cc1ccc(CC(=O)N(C)CC(=O)Nc2ccc(N3CCOCC3)cc2)cc1C | -15% | 23% | · | 14µM* | -29%
O=C(CSCc1ccc(Br)cc1)Nc1ccccc1C(=O)N1CCOCC1 | -3% | 20% | · | · | ·
O=C(O)CN1C(=O)SC(Nc2ccccc2)C1=O (stereo not drawn) | -4% | 12% | 15% | ? | -5%
O=C1c2ccccc2C(=O)N1OS(=O)(=O)c1ccc(F)cc1 | 9% | 41% | 8.9µM* | 2.2µM* | -32%
O=[N+]([O-])c1ccc(NC(c2ccccc2)c2ccc3cccnc3c2O)cc1 (stereo not drawn) | ? | -13%[57 µM] | · | · | ·
CCCN(CCC)CCCNS(=O)(=O)c1ccc2c(c1)oc(=O)n2C | -23% | 18% | 1% | 5%[59 µM] | 12%
CCOc1ccc(NS(=O)(=O)c2ccc(C(=O)NCC(C)(C)N3CCOCC3)cc2)cc1 | -11% | 17% | · | 6% | 9%
S=c1[nH]nc(-c2cccc(Br)c2)o1 | ? | 10% | 11% | 1.8µM* | -8%
COc1cc2c(cc1OC)CN(C(=O)C1CCCN(C(=O)c3ccc(Cl)cc3)C1)CC2 (stereo not drawn) | -4% | 31% | · | 6%[12.7 µM] | -3%
CCC(=O)c1ccc(OC)c(OC)c1O | -10% | 18% | 11% | 15% | 0%
CCOc1ccc(NC(=O)CCNS(=O)(=O)c2ccc3c(c2)oc(=O)n3C)cc1 | -4% | 32% | 3% | 45% | -7%
